Values joined by “and” are separate entries in the source; they are usually repeats but may differ in a detail not shown here. Identical values can stand only once. In all, about 5,500 compounds went through this assay and about 2,000 (36%) were called active. Not shown: some 18% with an inconclusive outcome. No stated cut-off is given here; in the data, active means normalized growth mostly below about 0.91 (no sharp cut-off); inconclusive means no clear call, values can overlap the other calls; inactive means mostly above about 0.92. The list shows a part of the results. The source holds several records for some structures; these can differ, active in one and inactive in another.
Test: chemical genetic growth profiling, strain panel (AID 1159580);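 further: tested at 20 µM; growth read once vehicle control cultures reached saturation at 30 °C; 1 = growth at the plate median or of vehicle wells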
Details: S. cerevisiae deletion strains, growth OD

Measured: normalized growth

O=c1[nH]cc(F)c(=O)[nH]1
active: locus YAL021C, strain ccr4, stronger effect = lower value 0.841 | locus YAL026C, strain drs2, stronger effect = lower value 0.445 | locus YAL030W, strain snc1, stronger effect = lower value 0.642 | locus YBL061C, strain skt5, stronger effect = lower value 0.689 | locus YBR009C, strain hhf1, stronger effect = lower value 0.458 | locus YBR021W, strain FUR4, stronger effect = lower value 0.81 | locus YBR023C, strain chs3, stronger effect = lower value 0.678 | locus YBR231C, strain swc5, stronger effect = lower value 0.639 | locus YBR279W, strain paf1, stronger effect = lower value 0.555 | locus YCL011C, strain gbp2, stronger effect = lower value 0.509 | locus YCL016C, strain dcc1, stronger effect = lower value 0.586 | locus YCL029C, strain bik1, stronger effect = lower value 0.717 | locus YCL061C, strain MRC1, stronger effect = lower value 0.702 | locus YCL069W, strain vba3, stronger effect = lower value 0.484 | locus YCR088W, strain abp1, stronger effect = lower value 0.651 | locus YDL035C, strain GPR1, stronger effect = lower value 0.591 | locus YDL040C, strain nat1, stronger effect = lower value 0.869 | locus YDL192W, strain arf1, stronger effect = lower value 0.715 | locus YDR001C, strain nth1, stronger effect = lower value 0.747 | locus YDR069C, strain doa4, stronger effect = lower value 0.636 | locus YDR101C, strain arx1, stronger effect = lower value 0.64 | locus YDR137W, strain rgp1, stronger effect = lower value 0.629 | locus YDR159W, strain sac3, stronger effect = lower value 1.3 [resistant] | locus YDR162C, strain NBP2, stronger effect = lower value 0.693 | locus YDR195W, strain ref2 0.63 | locus YDR297W, strain sur2, stronger effect = lower value 0.676 | locus YDR318W, strain mcm21, stronger effect = lower value 0.701 | locus YDR334W, strain swr1, stronger effect = lower value 0.741 | locus YDR335W, strain msn5, stronger effect = lower value 0.538 | locus YDR363W, strain ESC2, stronger effect = lower value 0.864 | locus YDR388W, stronger effect = lower value 0.753 | locus YDR392W, strain spt3, stronger effect = lower value 0.476 | locus YDR502C, strain sam2, stronger effect = lower value 0.657 | locus YEL003W, strain gim4, stronger effect = lower value 0.518 | locus YEL037C, strain rad23, stronger effect = lower value 0.539 | locus YEL061C, strain CIN8 (second series), stronger effect = lower value 0.728 | locus YER015W, strain faa2, stronger effect = lower value 0.702 | locus YER016W, strain bim1, stronger effect = lower value 0.629 | locus YER111C, strain swi4, stronger effect = lower value 0.858 | locus YER155C, strain BEM2 (second series), stronger effect = lower value 0.535 | locus YER167W, strain BCK2, stronger effect = lower value 0.795 | locus YFR010W, strain ubp6, stronger effect = lower value 0.598 | locus YGL078C, strain dbp3, stronger effect = lower value 0.571 | locus YGL086W, strain mad1, stronger effect = lower value 0.743 | locus YGL173C, strain kem1, stronger effect = lower value 0.719 | locus YGL227W, strain vid30, stronger effect = lower value 0.856 | locus YGL248W, strain PDE1, stronger effect = lower value 0.71 | locus YGL253W, strain hxk2, stronger effect = lower value 0.328 | locus YGR135W, strain pre9, stronger effect = lower value 0.871 | locus YGR252W, strain gcn5, stronger effect = lower value 0.757 | locus YHR027C, strain rpn1, stronger effect = lower value 0.625 | locus YHR030C, strain SLT2, stronger effect = lower value 0.918 and 0.61 | locus YHR079C, strain IRE1 (second series), stronger effect = lower value 0.665 | locus YHR079C, strain IRE1, stronger effect = lower value 0.553 | locus YHR129C, strain ARP1, stronger effect = lower value 0.896 | locus YHR142W, strain chs7, stronger effect = lower value 0.484 | locus YHR200W, strain rpn10, stronger effect = lower value 0.906 | locus YIL066C, strain RNR3, stronger effect = lower value 0.848 | locus YIL125W, strain kgd1, stronger effect = lower value 0.851 | locus YIR030C, strain dcg1, stronger effect = lower value 0.838 | locus YJL092W, strain hpr5, stronger effect = lower value 0.476 | locus YJL095W, strain BCK1 (second series), stronger effect = lower value 0.689 | locus YJL095W, strain BCK1, stronger effect = lower value 0.661 and 0.616 | locus YJL115W, strain asf1, stronger effect = lower value 0.697 | locus YJL129C, strain trk1, stronger effect = lower value 0.642 | locus YJL154C, strain vps35, stronger effect = lower value 0.756 | locus YJL164C, strain tpk1, stronger effect = lower value 0.463 | locus YJL166W, strain qcr8, stronger effect = lower value 0.577 | locus YJL187C, strain SWE1 (second series), stronger effect = lower value 0.722 | locus YJL187C, strain SWE1, stronger effect = lower value 0.77 | locus YJR043C, strain POL32, stronger effect = lower value 0.669 | locus YJR066W, strain TOR1, stronger effect = lower value 0.532 | locus YJR075W, strain HOC1, stronger effect = lower value 0.835
inactive: locus YAL040C, strain CLN3, stronger effect = lower value 1.05 | locus YBR171W, strain sec66, stronger effect = lower value 1.09 | locus YBR229C, strain ROT2, stronger effect = lower value 1.01 | locus YDL005C, strain med2, stronger effect = lower value 0.977 | locus YDL074C, strain BRE1, stronger effect = lower value 0.847 | locus YDL101C, strain DUN1, stronger effect = lower value 0.955 | locus YDL185W, strain tfp1, stronger effect = lower value 1 | locus YER002W, strain NOP16, stronger effect = lower value 1.04 | locus YER110C, stronger effect = lower value 1.01 | locus YER155C, strain BEM2, stronger effect = lower value 1.01 | locus YGL167C, strain pmr1, stronger effect = lower value 1.03 | locus YGL240W, strain doc1, stronger effect = lower value 0.901 | locus YGR229C, strain SMI1, stronger effect = lower value 0.948 | locus YHR013C, strain ard1, stronger effect = lower value 0.846 | locus YHR094C, strain hxt1, stronger effect = lower value 0.944 | locus YIL073C, strain SPO22, stronger effect = lower value 0.762 | locus YJL134W, strain LCB3, stronger effect = lower value 1.04 | locus YJL168C, strain set2, stronger effect = lower value 1.02
0.957 (inactive) and 0.85 (active): locus YDR150W, strain NUM1, stronger effect = lower value

Source: PubChem BioAssay AID1159580 (chemical genetic matrix, 2015)
